Drawing on the antibiotic and cytotoxicity screens of Wong et al. (2023), this text covers cytotoxicity call for 47 compounds.

Hit rate of the full screen: of about 39,000 compounds, about 3,300 (8.5%) were called active. This excerpt belongs to a sample that is enriched for actives.

The subject of the assay is HepG2. Put plainly: cytotoxicity call (relative viability < 0.9). Conditions: 10 µM.
Take `COc1ccc(CN(C)C[C@H]2OCCCC[C@H](C)Oc3ccc(NC(=O)CCC(F)(F)F)cc3C(=O)N([C@@H](C)CO)C[C@H]2C)cc1`: the cytotoxicity call is “inactive”.
As to `C[C@@H]1CCCCO[C@@H](CN(C)C(=O)Nc2ccc3c(c2)OCO3)[C@H](C)CN([C@H](C)CO)C(=O)c2cc(NC(=O)c3ccccc3)ccc2O1`, the cytotoxicity call is “inactive”.
As for `COc1cccc(NC(=O)N2C[C@H](O)COC[C@@H]3O[C@@H](CC(=O)NCCCN4CCOCC4)CC[C@H]32)c1`, the entry is “inactive”; as for `C[C@@H]1CN([C@@H](C)CO)C(=O)Cc2cc(NC(=O)Nc3ccc(C(F)(F)F)cc3)ccc2O[C@H]1CN(C)Cc1ccc(Oc2ccccc2)cc1`, “inactive”; as for `COc1ccc(S(=O)(=O)N(C)C[C@@H]2Oc3ccc(NS(=O)(=O)c4cccs4)cc3C(=O)N([C@H](C)CO)C[C@H]2C)cc1`, “inactive”.
As for `C[C@@H]1CN([C@@H](C)CO)C(=O)c2cccc(NC(=O)Nc3ccc(C(F)(F)F)cc3)c2O[C@@H]1CN(C)Cc1ccc(C(=O)Nc2ccccc2N)cc1`, the cytotoxicity call was “active”.
The same measure for `C[C@@H]1CN([C@H](C)CO)C(=O)c2cccc(NC(=O)c3nc4ccccc4s3)c2O[C@@H]1CN(C)C(=O)Nc1ccc(C(F)(F)F)cc1`: “inactive”.
Take `C[C@@H]1CN([C@@H](C)CO)C(=O)c2cccc(NC(=O)NC3CCCCC3)c2O[C@@H]1CN(C)Cc1ccc(C(=O)Nc2ccccc2N)cc1`: the cytotoxicity call was “inactive”.
As for `C[C@@H]1CN([C@@H](C)CO)C(=O)c2cccc(NC(=O)Nc3ccc(F)cc3)c2O[C@H]1CN(C)Cc1ccc(Cl)c(Cl)c1`, the entry is “active”.
Consider `C[C@@H]1CCCCO[C@@H](CN(C)Cc2ccc(Cl)c(Cl)c2)[C@@H](C)CN([C@H](C)CO)C(=O)c2cc(NC(=O)Nc3ccc(F)cc3)ccc2O1`, for which the cytotoxicity call was “inactive”.
On to `C[C@H]1CCCCO[C@@H](CN(C)Cc2ccc3c(c2)OCO3)[C@@H](C)CN([C@@H](C)CO)C(=O)c2cc(NS(=O)(=O)c3ccc(F)cc3)ccc2O1`, for which the cytotoxicity call is “inactive”.
The same measure for `C/C=C/C(=O)c1cc(Cl)ccc1O`: “inactive”; for `C[C@H](CO)N1C[C@H](C)[C@H](CN(C)C(=O)Nc2cccc3ccccc23)Oc2ccc(NC(=O)Nc3ccc4c(c3)OCO4)cc2C1=O`: “inactive”; for `C[C@@H]1CCCCO[C@@H](CN(C)Cc2ccc(C(F)(F)F)cc2)[C@@H](C)CN([C@@H](C)CO)C(=O)c2cc(NS(=O)(=O)c3cccs3)ccc2O1`: “active”.
As for `C[C@H]1CN([C@@H](C)CO)C(=O)c2cc(NC(=O)Nc3cccc4ccccc34)ccc2O[C@H]1CN(C)S(=O)(=O)c1ccc(F)cc1`, the entry is “inactive”.
The same measure for `CC(C)(Sc1cc(C(C)(C)C)c(O)c(C(C)(C)C)c1)Sc1cc(C(C)(C)C)c(O)c(C(C)(C)C)c1`: “inactive”.
As to `CN1C(=O)c2cc(NC(=O)c3ccc(C(F)(F)F)cc3)ccc2OC[C@@H]2O[C@@H](CC(=O)NC3Cc4ccccc4C3)CC[C@@H]21`, the cytotoxicity call was “active”.
The same measure for `CC(C)CC#Cc1ccc2c(c1)O[C@H](CN(C)C(=O)C1CCOCC1)[C@H](C)CN([C@@H](C)CO)S2(=O)=O`: “inactive”; for `C[C@H]1CN([C@@H](C)CO)C(=O)c2cccc(NC(=O)Nc3ccccc3)c2O[C@@H]1CN(C)C(=O)Nc1cccc2ccccc12`: “inactive”.
With `Cc1noc(C)c1S(=O)(=O)Nc1ccc2c(c1)C(=O)N([C@@H](C)CO)C[C@@H](C)[C@@H](CN(C)Cc1ccc3c(c1)OCO3)O2`, the cytotoxicity call was “inactive”.
With `C[C@@H]1CN([C@H](C)CO)C(=O)c2cc(NC(=O)c3ccccc3)ccc2O[C@@H](C)CCCCO[C@H]1CN(C)C(=O)Nc1ccc(C(F)(F)F)cc1`, the cytotoxicity call was “inactive”.
Turning to `N=c1cc(N2CCCCC2)nc(N)n1OS(=O)(=O)O`, the cytotoxicity call was “inactive”.
The same measure for `Cc1ccc(S(=O)(=O)N(C)C[C@H]2OCCCC[C@@H](C)Oc3ccc(NC(=O)NC4CCCCC4)cc3C(=O)N([C@@H](C)CO)C[C@@H]2C)cc1`: “active”; for `COc1ccccc1NC(=O)N(C)C[C@H]1Oc2ncc(C#CC(C)C)cc2C(=O)N([C@H](C)CO)C[C@H]1C`: “inactive”; for `COc1ccc([Si](C)(C)[C@@H]2[C@@H](CC(=O)N(CCO)Cc3ccccc3)O[C@]3(C(=O)N(Cc4cccc(N5CCC5=O)c4)c4ccccc43)[C@H]2C)cc1`: “inactive”.
The same measure for `C[C@H]1CN([C@@H](C)CO)C(=O)c2c(c3ccccc3n2C)-c2ccccc2CO[C@@H]1CN(C)C(=O)Nc1ccccc1C(F)(F)F`: “inactive”; for `C[C@@H]1CN([C@H](C)CO)C(=O)Cc2cc(NS(=O)(=O)c3ccc(Cl)cc3)ccc2O[C@H]1CN(C)S(C)(=O)=O`: “inactive”.
On to `C[C@@H]1CN([C@@H](C)CO)C(=O)c2cccc(NC(=O)C3CCOCC3)c2O[C@@H]1CN(C)S(=O)(=O)c1ccc(F)cc1`, for which the cytotoxicity call was “inactive”.
The same measure for `CCCNS(=O)(=O)c1c[nH]c(C(=O)OC)c1`: “inactive”; for `COc1ccc(NC(=O)Nc2ccc3c(c2)C(=O)N([C@H](C)CO)C[C@@H](C)[C@H](CN(C)Cc2ccc(C(F)(F)F)cc2)O3)cc1`: “active”.
As for `C[C@@H]1CN([C@@H](C)CO)C(=O)c2cccc(NS(=O)(=O)c3ccccc3)c2O[C@@H]1CN(C)S(=O)(=O)c1cccs1`, the cytotoxicity call was “inactive”.
As for `C[C@@H]1CCCCO[C@@H](CN(C)C)[C@H](C)CN([C@H](C)CO)C(=O)c2cc(NC(=O)CCCCCC(=O)Nc3ccccc3N)ccc2O1`, the entry is “inactive”; as for `C[C@H]1CN([C@@H](C)CO)C(=O)Cc2cc(NS(=O)(=O)c3cccs3)ccc2O[C@H]1CN(C)S(C)(=O)=O`, “inactive”; as for `Cc1noc(C)c1NC(=O)N[C@H]1C=C[C@H](CC(=O)N2CCN(C)CC2)O[C@@H]1CO`, “inactive”.
On to `CO[C@H]1CN(C)C(=O)c2cc(NC(=O)Nc3cccc(Cl)c3)ccc2OC[C@H](C)N(C(=O)Nc2c(C)noc2C)C[C@@H]1C`, for which the cytotoxicity call is “inactive”.
Consider `CO[C@@H]1CN(C)C(=O)c2cc(NC(=O)Nc3ccccc3)ccc2OC[C@@H](C)N(C(=O)CN(C)C)C[C@H]1C`, for which the cytotoxicity call was “inactive”.
Take `C[C@@H]1CN([C@H](C)CO)C(=O)c2cccc(NC(=O)c3nc4ccccc4s3)c2O[C@@H]1CN(C)Cc1ccc(C(=O)Nc2ccccc2N)cc1`: the cytotoxicity call is “inactive”.
As for `C[C@@H]1CCCCO[C@@H](CN(C)Cc2ccc3c(c2)OCO3)[C@H](C)CN([C@H](C)CO)C(=O)c2cc(NC(=O)CCC(F)(F)F)ccc2O1`, the cytotoxicity call is “inactive”.
As to `C[C@@H]1CN([C@@H](C)CO)C(=O)c2cc(C#CCN(C)C)cnc2O[C@@H]1CN(C)C(=O)Nc1ccccc1F`, the cytotoxicity call is “inactive”.
Consider `C[C@@H]1CCCCO[C@H](CN(C)S(=O)(=O)c2ccccc2)[C@@H](C)CN([C@@H](C)CO)C(=O)c2cc(NC(=O)Nc3ccc(C(F)(F)F)cc3)ccc2O1`, for which the cytotoxicity call was “inactive”.
As for `COc1ccc(S(=O)(=O)Nc2ccc3c(c2)C(=O)N([C@@H](C)CO)C[C@@H](C)[C@H](CN(C)CC2CCCCC2)OCCCC[C@@H](C)O3)cc1`, the entry is “inactive”; as for `C[C@H]1CCCCO[C@H](CN(C)CC2CCCCC2)[C@@H](C)CN([C@@H](C)CO)C(=O)c2cc(NS(=O)(=O)c3ccc(F)cc3)ccc2O1`, “active”.
The same measure for `O=C(C[C@H]1C[C@@H]2c3cc(NS(=O)(=O)c4ccc(F)cc4)ccc3O[C@@H]2[C@H](CO)O1)NCc1ccccc1`: “inactive”.
Consider `Cc1ccc(NC(=O)N(C)C[C@@H]2OCCCC[C@H](C)Oc3ccc(NC(=O)C4CCCCC4)cc3C(=O)N([C@H](C)CO)C[C@@H]2C)cc1`, for which the cytotoxicity call is “inactive”.
As for `C[C@@H]1CN([C@H](C)CO)C(=O)c2cc(NC(=O)Nc3ccc4c(c3)OCO4)ccc2O[C@H]1CN(C)Cc1ccc(C(F)(F)F)cc1`, the entry is “inactive”; as for `Cc1ccc(S(=O)(=O)Nc2ccc3c(c2)C(=O)N([C@H](C)CO)C[C@@H](C)[C@H](CN(C)Cc2ccc(Oc4ccccc4)cc2)O3)cc1`, “active”.
With `C[C@H]1CN([C@@H](C)CO)C(=O)c2cc(NC(=O)Nc3ccc(C(F)(F)F)cc3)ccc2O[C@@H]1CN(C)S(C)(=O)=O`, the cytotoxicity call was “inactive”.
